TDP1 inh: qHTS Assay for Inhibitors of Tyrosyl-DNA Phosphodiesterase (TDP1). AID 485290, 2010. hit rate 0.28% among 350,000. recombinant TDP1, AlphaScreen DNA substrate cleavage. Potency, µM (titrated, usually from 130 µM), for inactives: at the highest dose activity change, negative = inhibition, most hits filed as inhibitors; also: nearly all actives have a fitted effect of over 40% in size
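Here, a 5' biotin and 3' phosphotyrosine-FITC DNA oligonucleotide reports Tdp1 activity: intact substrate bridges AlphaScreen beads, while cleavage leaves a 3' phosphate and drops signal. All incubations at room temperature.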
APE1 inh: qHTS Assay for Inhibitors of the Human Apurinic/apyrimidinic Endonuclease 1 (APE1); DNA repair nuclease/redox regulator APEX1 (Homo sapiens), P27695; recombinant APE1, TAMRA/BHQ-2 abasic DNA cleavage fluorescence; Potency, µM (series often up to 65.8 µM), without a hit: at the highest dose activity change, negative = inhibition, hits mostly inhibitors; hit rate 0.35% among 350,000;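 also: plate controls were vehicle for no effect and reference inhibitor for full effect; nearly all actives have a fitted effect of over 55% in size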
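APE1 at 0.75 nM final was preincubated with compound 15 min at room temperature, then 50 nM double-stranded THF abasic-site substrate (5'-TAMRA/3'-BHQ-2) was added. Fluorescence (ex 525/em 598 nm) was read kinetically; third-minus-first read gave activity.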
KAT2A inh: qHTS Assay for Inhibitors of GCN5L2 | Histone acetyltransferase KAT2A (Homo sapiens), Q92830 | Potency, µM (doses to about 58.9 µM), for inactives: top-dose activity change, negative = inhibition, usual class: inhibitors | GCN5L2 HAT assay, ThioGlo1 CoA-SH fluorescence | hit rate 0.21% among 390,000 | AID 504327, 2011
Target sequence (Q92830 whole entry, looked up): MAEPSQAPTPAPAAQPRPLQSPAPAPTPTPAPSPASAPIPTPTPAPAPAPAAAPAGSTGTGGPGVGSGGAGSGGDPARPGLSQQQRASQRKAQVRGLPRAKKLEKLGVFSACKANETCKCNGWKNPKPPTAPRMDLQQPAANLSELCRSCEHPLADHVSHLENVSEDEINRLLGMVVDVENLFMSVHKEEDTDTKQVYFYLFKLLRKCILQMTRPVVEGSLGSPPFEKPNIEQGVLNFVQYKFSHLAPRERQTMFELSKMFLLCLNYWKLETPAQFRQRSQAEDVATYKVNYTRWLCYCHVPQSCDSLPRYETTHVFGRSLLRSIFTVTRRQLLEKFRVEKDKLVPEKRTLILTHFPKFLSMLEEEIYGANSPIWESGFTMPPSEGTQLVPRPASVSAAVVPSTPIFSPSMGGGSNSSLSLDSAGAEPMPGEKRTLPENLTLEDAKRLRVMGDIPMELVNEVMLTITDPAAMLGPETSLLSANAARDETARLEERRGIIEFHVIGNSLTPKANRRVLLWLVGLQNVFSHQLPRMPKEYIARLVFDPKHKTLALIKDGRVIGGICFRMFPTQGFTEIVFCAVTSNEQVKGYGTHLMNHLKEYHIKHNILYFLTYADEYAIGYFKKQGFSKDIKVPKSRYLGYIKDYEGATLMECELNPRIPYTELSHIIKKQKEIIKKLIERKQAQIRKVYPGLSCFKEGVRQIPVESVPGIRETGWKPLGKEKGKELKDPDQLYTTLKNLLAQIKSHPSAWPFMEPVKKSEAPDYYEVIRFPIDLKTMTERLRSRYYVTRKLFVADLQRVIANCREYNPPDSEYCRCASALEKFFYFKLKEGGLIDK
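Free CoA generated was detected with ThioGlo1 (50uM) fluorescence at Ex340nm/Em540nm, read immediately and after 20 min at room temperature. Enzyme, 20 nM in HEPES pH 7.5 buffer, saw compounds 15 min before adding 75uM H3(1-25) peptide and 70uM acetyl-CoA.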
RECQ1 inh-1: qHTS Assay for Inhibitors of RecQ-Like Dna Helicase 1 (RECQ1) | RECQ1 DNA unwinding, red fluorescence kinetic read | Potency, µM (titrated, usually from 57.3 µM), for inactives: top-dose activity, negative = inhibition, usual class: inhibitors | hit rate 0.54% among 240,000 | AID 2549, 2010;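 also: plate controls were vehicle for no effect and no enzyme for full effect; nearly all actives have a fitted effect of over 30% in size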
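50 nM RECQ1T1 preincubated 15 min with compound in Tris pH 8.0 buffer with MgCl2, DTT, Tween-20 and 2.5 ug/ml poly(dI-dC); started with 200 nM TAMRA/BHQ-2 forked duplex and 2 mM ATP. Unwinding read as fluorescence (525/598 nm), two reads 2 h apart.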
BLM inh: qHTS Assay for Inhibitors of Bloom's syndrome helicase (BLM) | RecQ-like DNA helicase BLM (Homo sapiens), P54132 | recombinant BLM DNA unwinding, fluorescence dequenching | Potency, µM (top dose mostly 56.1 µM), for inactives: top-dose activity change, negative = inhibition, actives largely listed as inhibitors | hit rate 0.2% among 350,000;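 also: plate controls were vehicle for no effect and no enzyme for full effect; nearly all actives have a fitted effect of over 35% in size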
RECQ1 inh conf: Confirmation qHTS Assay for Inhibitors of RecQ-Like Dna Helicase 1 (RECQ1); shares compounds with RECQ1 inh-1; RECQ1 helicase DNA unwinding, fluorescence; Potency, µM (titrated, usually from 229 µM), for the others: top-dose activity change, negative = inhibition, actives largely listed as inhibitors; hit rate 28% among 610; also: nearly all actives have a fitted effect of over 45% in size
RECQ1 ADP FP: Counterscreen for RECQ1 Inhibitors: ADP Fluorescence Polarization Displacement Assay. shares compounds with RECQ1 inh-1. ADP fluorescence polarization displacement counterscreen. Potency, µM (series often up to 228 µM), for inactives: at the highest dose activity change, negative = inhibition, hits mostly inhibitors. hit rate 27% among 530; also: nearly all actives have a fitted effect of over 45% in size
RECQ1 inh-2: Confirmation qHTS Assay for Inhibitors of RecQ-Like Dna Helicase 1 (RECQ1) - Round 2 Cherry Picks. shares compounds with RECQ1 inh-1. recombinant RECQ1 DNA unwinding, red fluorescence. Potency, µM (highest dose often 119 µM), for inactives: at the top dose activity, negative = inhibition, most hits filed as inhibitors. hit rate 15% among 1,100. AID 504841, 2011; also: nearly all actives have a fitted effect of over 50% in size
* hit, by the source's call; i = inactive; ? = inconclusive; . = not tested or not shown; [ ] = remark or other dose. Compounds with a hit are over-represented: about 0.87% of the library has one in this group of screens. Calls follow the shape of the dose curve; as a rule, active = well fitted curve in the direction sought with a large enough effect; inconclusive = small, poorly fitted or top-dose-only effect, or another doubt; inactive = no such curve, though single readings can be large; an effect the other way counts as inactive or inconclusive. Unless noted, % is scaled to controls: 0 for no effect and ±100 for the full control effect; potency is read from the fitted curve at half-maximal effect.

SMILES	TDP1 inh	APE1 inh	KAT2A inh	RECQ1 inh-1	BLM inh	RECQ1 inh conf	RECQ1 inh-2	others
CCn1c(CSc2nnc3ccccn23)nc2cc(C(=O)O)ccc21	2%	-7%	-1%	10µM*	-7%	45µM*	56µM*	RECQ1 ADP FP=2µM*
Cc1cc(C)c(S(=O)(=O)/N=C2\C=C(Nc3ccc(C(=O)O)cc3)C(=O)c3ccccc32)c(C)c1	7%	-22%	-20%	.	?	.	.
CCOC(=O)Cc1cc(=O)n2[nH]c(C)c(-c3ccccc3)c2n1	10%	-5%	-1%	35µM*	-2%	.	-19%
Cc1ccc(NC(=O)CN2C(=O)S/C(=C\c3cc(C)n(-c4ccc(C(=O)O)cc4)c3C)C2=O)cc1	-10%	4%	-7%	?	-10%	.	?
CCOC(=O)c1[nH]c(CSc2nnc(-c3ccncc3)n2CCOC)c(C(=O)OCC)c1C	4%	-10%	1%	-11%	-5%	.	.
CCOc1ccccc1Nc1nnc(SCC(=O)NC(Cc2c[nH]c3ccccc23)C(=O)O)s1 (configuration not stated)	1%	-1%	-20%	0%	-11%	-3%	.	RECQ1 ADP FP=?
COc1ccc(OC)c(-c2c3cc(O)c(=O)cc-3oc3cc(O)c(O)cc23)c1	9%	32µM*	?	35µM*	28µM*	.	40µM*
COC(=O)Nc1ccc(S(=O)(=O)N2CCCC(C(=O)Nc3cccnc3)C2)cc1 (configuration not stated)	-5%	0%	-11%[0.501 µM]	-3%	1%	9%	.	RECQ1 ADP FP=10%
O=C(O)C1(C(=O)O)CCC1	.	5%	-20%	.	.	.	.
Cc1ccc(/C=C2\C(=N)N3N=C(CC(=O)N4CCCCC4)SC3=NC2=O)cc1	5%	41%	-9%	.	-1%	.	.
Cc1ccc(C2=NC(=O)/C(=C/c3cc(O)c(O)c(Br)c3)S2)cc1	4%	2µM*	?	3.5µM*	3.5µM*	22µM*	6.3µM*
COc1cccc(Nc2ncc3nc(-c4cc(F)cc(F)c4)c(=O)n(CCC#N)c3n2)c1	.	18%	-16%	?	-5%	.	?
COc1ccc(C(CC(=O)N2CCCC2)c2c(OC)cc(OC)c3c(-c4ccccc4)cc(=O)oc23)cc1 (configuration not stated)	7.9µM*	10µM*	-12%	13µM*	?	.	20µM*
COc1ccc(/C=C(\C#N)c2nc3ccccc3[nH]2)cc1O	.	-29%	-9%	.	-16%	.	.
COCCn1c(C)cc(C(=O)CSc2nnc(-c3cccnc3)n2-c2ccccc2F)c1C	6%	1%	-1%	3.2µM*	-12%	?	.	RECQ1 ADP FP=50µM*
CCCC1=NN2C(=N)/C(=C\c3ccc(SCc4ccco4)o3)C(=O)N=C2S1	.	4µM*	?	10µM*	?	.	35µM*
CC(C)(C)n1ncc2c(=O)n(Cc3ccc(Cl)cc3F)cnc21	.	-3%	.	.	.	.	.
Nc1nc(Nc2cccc(Cl)c2)nc(NCCO)c1[N+](=O)[O-]	-9%	-3%	0%	?	?	.	50µM*
COC(=O)C/C=C\[C@@H](C)[C@@H]1C=C[C@H](OC(C)=O)[C@H](COC(C)=O)O1	-2%[21 µM]	25%[12.4 µM]	.	i[11.5 µM]	-1%[12.4 µM]	.	.
O=C(Cc1nnc(CNC(=O)c2ccccc2)s1)Nc1ccc(C(F)(F)F)cc1Cl	1%	.	.	.	.	.	.
CCCCNC(=O)c1onc(CSc2ccccc2)c1C(=O)O	6%	-13%	-10%	-12%	-6%	.	.
